# Source: PubChem BioAssay (EPA / NIEHS)
# “And” between values parts separate entries of the source, which are not always exact repeats. Equal values may be shown once. A structure can be active in one record and inactive in another. The source made the active and inactive calls. How the source made its calls: active means hit-call score of the fitted dose curve at least 0.9, where 1 is the maximum; inactive means score below 0.9.
# Experiments:
# [1] = BSK_KF3CT_SRB: Viability Assessment in the BioMAP Diversity Plus: KF3CT Assay (AID 2283069); settings: primary human keratinocytes with fibroblasts;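 further: total protein by sulforhodamine B staining as a cytotoxicity measure; read 24 h after compound addition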
# Summary of the method: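 SRB read-out at 560 nm (0.1% stain, TCA-fixed cells) gauges overt cytotoxicity in a human skin keratinocyte–fibroblast co-culture 24 h post-dosing. Signal change was fitted bidirectionally relative to DMSO control.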
# [2] = read-out: Interleukin-1 alpha (IL1a), IL1A (gene 3552); test: BSK_KF3CT_IL1a: BioMAP Diversity Plus: KF3CT Assay for Interleukin-1 alpha (IL1a) Biomarker Activity (AID 2283070); settings: primary human keratinocytes with fibroblasts; actives raise or lower the signal
# Summary of the method: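 Primary skin co-culture (keratinocytes, foreskin fibroblasts), 24 h exposure; ELISA for IL-1a; bidirectional curve fit vs DMSO.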
# [3] = read-out: TIMP metallopeptidase inhibitor 2 (TIMP2), TIMP2 (gene 7077); test: BSK_KF3CT_TIMP2: BioMAP Diversity Plus: KF3CT Assay for TIMP metallopeptidase inhibitor 2 (TIMP2) Biomarker Activity (AID 2283071); settings: primary human keratinocytes with fibroblasts; actives raise or lower the signal
# Summary of the method: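 Chemicals were dosed onto human skin primary co-cultures of keratinocytes and foreskin fibroblasts, and TIMP-2 was measured by ELISA after 24 hours. Activity in either direction was fitted relative to DMSO.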
# [4] = read-out: Transforming growth factor beta 1 (TGFb1), TGFB1 (gene 7040); test: BSK_KF3CT_TGFb1: BioMAP Diversity Plus: KF3CT Assay for Transforming growth factor beta 1 (TGFb1) Biomarker Activity (AID 2283072); settings: primary human keratinocytes with fibroblasts; actives raise or lower the signal
# Summary of the method: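 KF3CT co-culture (keratinocytes + fibroblasts), 24 h exposure → TGF-b1 ELISA → bidirectional fit, DMSO = baseline. Parallel SRB total-protein staining (0.1% SRB, 10% TCA fixation, 560 nm) for cytotoxicity.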
# [5] = read-out: C-C motif chemokine 2 (Homo sapiens) (UniProt P13500); test: BSK_KF3CT_MCP1: BioMAP Diversity Plus: KF3CT Assay for Monocyte Chemoattractant Protein 1 (MCP1/CCL2) Biomarker Activity (AID 2283073); settings: primary human keratinocytes with fibroblasts; actives raise or lower the signal
# Summary of the method: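 Human keratinocyte plus foreskin fibroblast primary co-culture exposed to chemical for 24 h. MCP-1 levels measured by ELISA. Bidirectional curve fitting relative to DMSO negative control as baseline.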
# [6] = read-out: Matrix Metallopeptidase 9 (MMP9), MMP9 (gene 4318); test: BSK_KF3CT_MMP9: BioMAP Diversity Plus: KF3CT Assay for Matrix Metallopeptidase 9 (MMP9) Biomarker Activity (AID 2283074); settings: primary human keratinocytes with fibroblasts; actives raise or lower the signal
# Summary of the method: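 ELISA read-out of MMP-9 at 24 h post-dosing in a co-culture of human skin keratinocytes and foreskin fibroblasts. Gain or loss of signal was fitted in both directions against DMSO.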
# [7] = read-out: urokinase plasminogen activator (uPA), PLAU (gene 5328); test: BSK_KF3CT_uPA: BioMAP Diversity Plus: KF3CT Assay for urokinase plasminogen activator (uPA) Biomarker Activity (AID 2283075); settings: primary human keratinocytes with fibroblasts; actives raise or lower the signal
# Summary of the method: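 Skin co-culture (keratinocytes + foreskin fibroblasts), human primary; 24 h post-dose; uPA by ELISA; gain/loss fit vs DMSO baseline.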
# [8] = read-out: CD40, CD40 (gene 958); test: BSK_LPS_CD40: BioMAP Diversity Plus: LPS Assay for CD40 Biomarker Activity (AID 2283076); settings: primary human HUVEC with PBMC; actives raise or lower the signal
# Summary of the method: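 Primary human umbilical vein endothelial cells co-cultured with peripheral blood mononuclear cells, LPS-stimulated, were dosed with chemical and read 24 h later. CD40 levels were measured by ELISA and fitted bidirectionally against DMSO as negative control and baseline.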
# [9] = read-out: E-selectin (Homo sapiens) (UniProt P16581); test: BSK_LPS_Eselectin: BioMAP Diversity Plus: LPS Assay for Eselectin Biomarker Activity (AID 2283077); settings: primary human HUVEC with PBMC; actives raise or lower the signal
# Summary of the method: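 Human umbilical vein endothelial cells co-cultured with peripheral blood mononuclear cells under LPS stimulation; E-selectin measured by ELISA 24 h after chemical dosing. Activity fitted bidirectionally against DMSO as negative control and baseline.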
# [10] = read-out: Interleukin-8 (IL8), CXCL8 (gene 3576); test: BSK_LPS_IL8: BioMAP Diversity Plus: LPS Assay for Interleukin-8 (IL8) Biomarker Activity (AID 2283078); settings: primary human HUVEC with PBMC; actives raise or lower the signal
# Summary of the method: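 Human umbilical vein endothelial cells co-cultured with PBMC were stimulated with LPS; IL-8 levels were measured by ELISA 24 h after chemical dosing. Activity was fitted bidirectionally against DMSO as negative control and baseline.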
# [11] = BSK_LPS_SRB: Viability Assessment in the BioMAP Diversity Plus: LPS Assay (AID 2283079); settings: primary human HUVEC with PBMC;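 further: total protein by sulforhodamine B absorbance as a cytotoxicity measure; measured one day after compound addition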
# Summary of the method: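 Human umbilical vein endothelial cells co-cultured with PBMC (LPS system) were dosed for 24 h. Total protein was stained with 0.1% sulforhodamine B after 10% TCA fixation, read at 560 nm, and fitted bidirectionally against DMSO baseline.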
# [12] = read-out: Interleukin-1 alpha (IL1a), IL1A (gene 3552); test: BSK_LPS_IL1a: BioMAP Diversity Plus: LPS Assay for Interleukin-1 alpha (IL1a) Biomarker Activity (AID 2283080); settings: primary human HUVEC with PBMC; actives raise or lower the signal
# Summary of the method: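 Human umbilical vein endothelial cells co-cultured with peripheral blood mononuclear cells were LPS-stimulated and exposed to test chemicals for 24 h. IL-1 alpha was quantified by ELISA, with bidirectional curve fitting against DMSO as the negative control and baseline.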
# [13] = read-out: Monocyte Chemoattractant Protein-1 (MCP1), CCL2 (gene 6347); test: BSK_LPS_MCP1: BioMAP Diversity Plus: LPS Assay for Monocyte Chemoattractant Protein-1 (MCP1) Biomarker Activity (AID 2283081); settings: primary human HUVEC with PBMC; actives raise or lower the signal
# Summary of the method: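 HUVEC plus PBMC co-culture (human primary cells, LPS system) exposed to test chemical for 24 h; MCP-1 measured by ELISA. Bidirectional curve fitting against DMSO baseline; parallel SRB total-protein staining flags overt cytotoxicity.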
# [14] = read-out: Macrophage colony-stimulating factor (MCSF), CSF1 (gene 1435); test: BSK_LPS_MCSF: BioMAP Diversity Plus: LPS Assay for Macrophage colony-stimulating factor (MCSF) Biomarker Activity (AID 2283083); settings: primary human HUVEC with PBMC; actives raise or lower the signal
# Summary of the method: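 Human umbilical vein endothelial cells co-cultured with peripheral blood mononuclear cells were exposed to compound for 24 h. M-CSF levels were measured by ELISA, and bidirectional curve fitting used DMSO as the negative control and baseline.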
# [15] = read-out: Tissue Factor, F3 (gene 2152); test: BSK_LPS_TissueFactor: BioMAP Diversity Plus: LPS Assay for Tissue Factor Biomarker Activity (AID 2283084); settings: primary human HUVEC with PBMC; actives raise or lower the signal
# Summary of the method: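 Human umbilical vein endothelial cells co-cultured with peripheral blood mononuclear cells were dosed and stimulated with LPS. Cell-surface CD142 was quantified by ELISA at 24 h. Activity was fitted bidirectionally against DMSO baseline.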
# [16] = read-out: Tumor necrosis factor (Homo sapiens) (UniProt P01375); test: BSK_LPS_TNFa: BioMAP Diversity Plus: LPS Assay for Tumour Necrosis Factor alpha (TNFa) Biomarker Activity (AID 2283085); settings: primary human HUVEC with PBMC; actives raise or lower the signal
# Summary of the method: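 Cells (umbilical vein endothelium plus peripheral blood mononuclear cells) were dosed with chemical, incubated 24 h, then TNFa was quantified by ELISA; values derive from bidirectional fitting with DMSO as baseline.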
# [17] = read-out: Vascular cell adhesion molecule 1 (VCAM1), VCAM1 (gene 7412); test: BSK_LPS_VCAM1: BioMAP Diversity Plus: LPS Assay for Vascular cell adhesion molecule 1 (VCAM1) Biomarker Activity (AID 2283086); settings: primary human HUVEC with PBMC; actives raise or lower the signal
# Summary of the method: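 Cells are dosed in an LPS-stimulated endothelial/mononuclear co-culture and, after 24 h, VCAM-1 is quantified by ELISA. Activity in either direction is fitted relative to the DMSO negative control.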
# [18] = read-out: CD38, CD38 (gene 952); test: BSK_SAg_CD38: BioMAP Diversity Plus: SAg Assay for CD38 Biomarker Activity (AID 2283087); settings: primary human HUVEC with PBMC; actives raise or lower the signal
# Summary of the method: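 CD38 quantified by ELISA (fluorescence) in a superantigen-activated endothelial cell–PBMC co-culture at 24 h post-dose. Activity fitted in both directions relative to DMSO; parallel SRB and Alamar Blue cytotoxicity read-outs.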
# [19] = BSK_LPS_PGE2: BioMAP Diversity Plus: LPS Assay for Prostaglandin E2 (PGE2) Biomarker Activity (AID 2283082); settings: primary human HUVEC with PBMC; actives raise or lower the signal
# Summary of the method: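 Compounds were added to the LPS co-culture of endothelium and PBMC, and PGE2 was measured by ELISA after 24 h. Responses in either direction were fitted with DMSO as baseline.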
# [20] = read-out: CD40, CD40 (gene 958); test: BSK_SAg_CD40: BioMAP Diversity Plus: SAg Assay for CD40 Biomarker Activity (AID 2283088); settings: primary human HUVEC with PBMC; actives raise or lower the signal
# Summary of the method: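 Human umbilical vein endothelial cells co-cultured with PBMC; CD40 levels measured by ELISA with fluorescence read-out 24 h after chemical dosing. Gain or loss of signal fitted bidirectionally against DMSO baseline.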
# Sequence of Tumor necrosis factor (Homo sapiens) (P01375 whole entry, looked up): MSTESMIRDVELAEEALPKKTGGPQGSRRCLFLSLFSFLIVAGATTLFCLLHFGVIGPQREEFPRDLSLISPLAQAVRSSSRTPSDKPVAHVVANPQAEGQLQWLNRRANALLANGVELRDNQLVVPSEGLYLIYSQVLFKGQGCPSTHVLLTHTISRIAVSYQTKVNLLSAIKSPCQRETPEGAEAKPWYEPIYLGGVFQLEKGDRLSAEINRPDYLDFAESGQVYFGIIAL
# Sequence of E-selectin (Homo sapiens) (P16581 whole entry, looked up): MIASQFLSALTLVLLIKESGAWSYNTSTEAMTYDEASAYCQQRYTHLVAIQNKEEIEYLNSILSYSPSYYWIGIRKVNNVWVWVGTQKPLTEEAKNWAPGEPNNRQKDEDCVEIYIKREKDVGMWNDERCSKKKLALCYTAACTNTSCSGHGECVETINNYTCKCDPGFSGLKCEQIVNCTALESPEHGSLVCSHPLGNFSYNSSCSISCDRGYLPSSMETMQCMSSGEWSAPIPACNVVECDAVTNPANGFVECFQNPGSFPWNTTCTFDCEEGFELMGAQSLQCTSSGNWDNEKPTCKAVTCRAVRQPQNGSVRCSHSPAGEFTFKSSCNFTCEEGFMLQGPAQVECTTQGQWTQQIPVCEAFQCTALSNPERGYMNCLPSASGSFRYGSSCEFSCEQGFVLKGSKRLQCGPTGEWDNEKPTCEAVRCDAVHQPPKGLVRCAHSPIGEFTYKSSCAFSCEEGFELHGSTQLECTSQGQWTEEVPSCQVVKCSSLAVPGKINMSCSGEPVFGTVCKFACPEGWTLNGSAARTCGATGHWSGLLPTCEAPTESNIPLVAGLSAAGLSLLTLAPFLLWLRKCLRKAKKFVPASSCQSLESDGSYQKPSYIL
compound,measurement,setting,value
Cc1ccccc1N,outcome,[1],inactive
same,outcome,[2],inactive
same,outcome,[3],inactive
same,outcome,[4],inactive
same,outcome,[5],inactive
same,outcome,[6],inactive
same,outcome,[7],inactive
same,outcome,[8],inactive
same,outcome,[9],inactive
same,outcome,[10],inactive
same,outcome,[11],inactive
same,outcome,[12],inactive
same,outcome,[13],inactive
same,outcome,[14],inactive
same,outcome,[15],inactive
same,outcome,[16],inactive
same,outcome,[17],inactive
same,outcome,[18],inactive
CC1(C)Cc2cccc(O)c2O1,outcome,[1],inactive
same,outcome,[2],inactive
same,outcome,[3],inactive
same,outcome,[4],inactive
same,outcome,[5],inactive
same,outcome,[6],inactive
same,outcome,[7],inactive
same,outcome,[8],inactive
same,outcome,[9],inactive
same,outcome,[10],inactive
same,outcome,[11],inactive
same,outcome,[12],inactive
same,outcome,[13],inactive
same,outcome,[14],inactive
same,outcome,[15],inactive
same,outcome,[16],inactive
same,outcome,[17],inactive
same,outcome,[18],inactive
CC(C)c1ccc(CO)cc1,outcome,[1],inactive
same,outcome,[2],inactive
same,outcome,[3],inactive
same,outcome,[4],inactive
same,outcome,[5],inactive
same,outcome,[6],inactive
same,outcome,[7],inactive
same,outcome,[8],inactive
same,outcome,[9],inactive
same,outcome,[10],inactive
same,outcome,[11],inactive
same,outcome,[12],inactive
same,outcome,[13],inactive
same,outcome,[19],inactive
same,outcome,[14],inactive
same,outcome,[15],inactive
same,outcome,[16],inactive
same,outcome,[17],inactive
same,outcome,[18],inactive
same,outcome,[20],inactive
O=C(O)C(F)(F)C(F)(F)C(F)(F)C(F)(F)C(F)(F)C(F)(F)F,outcome,[1],inactive
same,outcome,[2],inactive
same,outcome,[3],inactive
same,outcome,[4],inactive
same,outcome,[5],inactive
same,outcome,[6],inactive
same,outcome,[7],inactive
same,outcome,[8],inactive
same,outcome,[9],inactive
same,AC50,[10],14.6 µM (active) and 30 µM (active)
same,outcome,[10],inactive
same,outcome,[11],inactive
same,outcome,[12],inactive
same,outcome,[13],inactive
same,outcome,[19],inactive
same,outcome,[14],inactive
same,outcome,[15],inactive
same,outcome,[16],inactive
same,outcome,[17],inactive
same,outcome,[18],inactive
same,outcome,[20],inactive
